Data on one compound can be found in PubChem BioAssay (EPA / NIEHS).

The structures appear in SMILES notation. Inconclusive results are not listed. Active and inactive are the calls of the source. Rule for the calls, unless noted: active = hit-call score of the fitted dose curve at least 0.9, where 1 is the maximum; inconclusive = response in the unintended direction; inactive = score below 0.9.

As a reminder, the AC50 is the midpoint of the concentration-response curve, whichever way the signal moves.

Test [1] is described as follows: CCTE_Mundy_HCI_Cortical_NOG_NeuriteCount: CCTE's Neurite Outgrowth Assay in rat cortical cells for Neurite Count, Mundy Lab (AID 2284212; active = hit-call score of the fitted dose curve at least 0.9, where 1 is the maximum; inactive = score below 0.9;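 note: cells fixed about two days after chemical exposure began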). The procedure, abridged: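 Rat cortical primary cells; compound added 2 h post-plating, 1/10 dilution of working solution. Anti-betaIII-tubulin/AF488 ICC; ArrayScan neurite count vs DMSO.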
Test [2] is described as follows: CCTE_Mundy_HCI_Cortical_NOG_NeuriteLength: CCTE's Neurite Outgrowth Assay in rat cortical cells for Neurite Length, Mundy Lab (AID 2284213; active = hit-call score of the fitted dose curve at least 0.9, where 1 is the maximum; inactive = score below 0.9). In outline:
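First, rat primary cortical cells were plated and, 2 h later, given test chemical as a 1/10 dilution. Finally, βIII-tubulin immunostaining enabled automated imaging of neurite length.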

Test [3] can be described thus: CCTE_Mundy_HCI_hN2_NOG_NeuriteCount: CCTE's Neurite Outgrowth Assay in human hN2 cells for Neurite Count, Mundy Lab (AID 2284219). In outline: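 In this morphology assay, hNP1-derived neurons received test chemical 2 h post-plating and were fixed two days later in warm paraformaldehyde/sucrose containing Hoechst 33342. Neurites, labelled by rabbit anti-βIII-tubulin (1:800) and Alexa Fluor-488 (1:500), were counted automatically.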

Test [4] in a line: CCTE_Mundy_HCI_hN2_NOG_NeuriteLength: CCTE's Neurite Outgrowth Assay in human hN2 cells for Neurite Length, Mundy Lab (AID 2284220). In outline:
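Using βIII-tubulin immunofluorescence and Hoechst nuclear counterstain, this component quantifies neurite length in hNP1-derived neurons.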

Test [5] is described as follows: CCTE_Mundy_HCI_hN2_NOG_NeuronCount: CCTE's Neurite Outgrowth Assay in human hN2 cells for Neuron Count, Mundy Lab (AID 2284221). The procedure, abridged: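 Read-out is the number of betaIII-tubulin-positive neurons imaged by automated high-content analysis, with DMSO as negative control.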
Test [6] is described as follows: CCTE_Mundy_HCI_Cortical_NOG_NeuronCount: CCTE's Neurite Outgrowth Assay in rat cortical cells for Neuron Count, Mundy Lab (AID 2284236).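 Note: neurons counted by imaging betaIII-tubulin and Hoechst stained cortical cells; cells exposed to compound for about 48 hours before fixation.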 The procedure, abridged: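 Read-out: neuron number by high-content imaging of betaIII-tubulin (Alexa Fluor-488) and Hoechst-labelled rat primary cortical cells.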
Test [7] is described as follows: CCTE_Mundy_HCI_Cortical_NOG_BPCount: CCTE's Neurite Outgrowth Assay in rat cortical cells for Branch Point Count, Mundy Lab (AID 2284237; active = hit-call score of the fitted dose curve at least 0.9, where 1 is the maximum; inactive = score below 0.9). In outline:
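Measured 50.33 h after dosing, this morphology endpoint uses rat primary cortical cultures labelled for betaIII-tubulin. Branch points are quantified by high-content imaging, with DMSO as negative control and baseline.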

Take `[Li+]`: the result in test [1], in test [2], in test [3], in test [6] and in test [7] was inactive. For the same compound, the AC50 is 0.3 µM (active) in test [4] and 0.304 µM (active) in test [5].
